Experimental data published in PubChem BioAssay AID1159580 (chemical genetic matrix, 2015).
Screen size: about 5,500 compounds; about 2,000 (36%) were called active. Roughly 18% stayed inconclusive and do not appear here. Rule as the data show it: active = normalized growth mostly below about 0.91 (no sharp cut-off); inconclusive = no clear call, values can overlap the other calls; inactive = mostly above about 0.92. Some of the results follow.

Assay: chemical genetic growth profiling, strain panel (AID 1159580);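 also: tested at 20 µM; growth read once vehicle control cultures reached saturation at 30 °C; 1 = growth at the plate median or of vehicle wells; lower values mean less growth of the strain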
Conditions: growth OD

Measured: normalized growth

COc1cc(O)c(C(=O)/C=C/c2ccccc2)c(OC)c1
active: S. cerevisiae deletion strains, locus YAL013W, strain DEP1, hits give low values 0.897 | S. cerevisiae deletion strains, locus YBR009C, strain hhf1, hits give low values 0.846 | S. cerevisiae deletion strains, locus YBR023C, strain chs3, hits give low values 0.893 | S. cerevisiae deletion strains, locus YBR279W, strain paf1, hits give low values 0.894 | S. cerevisiae deletion strains, locus YCL011C, strain gbp2, hits give low values 0.867 | S. cerevisiae deletion strains, locus YCL016C, strain dcc1, hits give low values 0.861 | S. cerevisiae deletion strains, locus YDL074C, strain BRE1, hits give low values 0.682 | S. cerevisiae deletion strains, locus YDL134C, strain PPH21, hits give low values 0.807 | S. cerevisiae deletion strains, locus YDL192W, strain arf1, hits give low values 0.796 | S. cerevisiae deletion strains, locus YDR101C, strain arx1, hits give low values 0.857 | S. cerevisiae deletion strains, locus YDR137W, strain rgp1, hits give low values 0.717 | S. cerevisiae deletion strains, locus YDR195W, strain ref2 1.18 [resistant] | S. cerevisiae deletion strains, locus YDR318W, strain mcm21, hits give low values 0.816 | S. cerevisiae deletion strains, locus YDR392W, strain spt3, hits give low values 0.373 | S. cerevisiae deletion strains, locus YDR502C, strain sam2, hits give low values 0.819 | S. cerevisiae deletion strains, locus YER015W, strain faa2, hits give low values 0.89 | S. cerevisiae deletion strains, locus YER110C, hits give low values 0.863 | S. cerevisiae deletion strains, locus YER155C, strain BEM2 (second series), hits give low values 0.807 | S. cerevisiae deletion strains, locus YER155C, strain BEM2, hits give low values 0.625 | S. cerevisiae deletion strains, locus YGL086W, strain mad1, hits give low values 0.794 | S. cerevisiae deletion strains, locus YGL240W, strain doc1, hits give low values 0.819 | S. cerevisiae deletion strains, locus YGL248W, strain PDE1, hits give low values 0.8 | S. cerevisiae deletion strains, locus YGL253W, strain hxk2, hits give low values 0.85 | S. cerevisiae deletion strains, locus YGR135W, strain pre9, hits give low values 0.83 | S. cerevisiae deletion strains, locus YGR229C, strain SMI1, hits give low values 0.681 | S. cerevisiae deletion strains, locus YGR252W, strain gcn5, hits give low values 0.667 | S. cerevisiae deletion strains, locus YHR079C, strain IRE1 (second series), hits give low values 0.909 | S. cerevisiae deletion strains, locus YHR094C, strain hxt1, hits give low values 0.917 | S. cerevisiae deletion strains, locus YHR129C, strain ARP1, hits give low values 0.857 | S. cerevisiae deletion strains, locus YHR142W, strain chs7, hits give low values 0.791 | S. cerevisiae deletion strains, locus YHR200W, strain rpn10, hits give low values 0.891 | S. cerevisiae deletion strains, locus YIR030C, strain dcg1, hits give low values 0.898 | S. cerevisiae deletion strains, locus YJL095W, strain BCK1, hits give low values 0.574 | S. cerevisiae deletion strains, locus YJL129C, strain trk1, hits give low values 0.779 | S. cerevisiae deletion strains, locus YJL164C, strain tpk1, hits give low values 0.858 | S. cerevisiae deletion strains, locus YJL166W, strain qcr8, hits give low values 0.792 | S. cerevisiae deletion strains, locus YJL187C, strain SWE1 (second series), hits give low values 0.866 | S. cerevisiae deletion strains, locus YKL068W, hits give low values 0.934 | S. cerevisiae deletion strains, locus YKL160W, strain elf1, hits give low values 0.852 | S. cerevisiae deletion strains, locus YKR001C, strain vps1, hits give low values 0.642 | S. cerevisiae deletion strains, locus YLL001W, strain dnm1, hits give low values 0.899 | S. cerevisiae deletion strains, locus YLR027C, strain aat2, hits give low values 0.859 | S. cerevisiae deletion strains, locus YLR039C, strain RIC1, hits give low values 0.674 | S. cerevisiae deletion strains, locus YLR058C, strain SHM2, hits give low values 0.848 | S. cerevisiae deletion strains, locus YLR102C, strain apc9, hits give low values 0.922 | S. cerevisiae deletion strains, locus YLR221C, strain rsa3, hits give low values 0.844 | S. cerevisiae deletion strains, locus YLR258W, strain gsy2, hits give low values 0.907 | S. cerevisiae deletion strains, locus YLR262C, strain YPT6 (second series), hits give low values 0.774 | S. cerevisiae deletion strains, locus YLR268W, strain sec22, hits give low values 0.804 | S. cerevisiae deletion strains, locus YLR320W, strain mms22, hits give low values 0.748 | S. cerevisiae deletion strains, locus YLR371W, strain rom2, hits give low values 0.8 | S. cerevisiae deletion strains, locus YLR418C, strain cdc73, hits give low values 0.41 | S. cerevisiae deletion strains, locus YML032C, strain rad52, hits give low values 0.826 | S. cerevisiae deletion strains, locus YML120C, strain ndi1, hits give low values 0.866 | S. cerevisiae deletion strains, locus YML124C, strain tub3, hits give low values 0.923 | S. cerevisiae deletion strains, locus YMR078C, strain ctf18, hits give low values 0.898 | S. cerevisiae deletion strains, locus YMR205C, strain PFK2, hits give low values 0.805 | S. cerevisiae deletion strains, locus YMR223W, strain ubp8, hits give low values 0.87 | S. cerevisiae deletion strains, locus YMR307W, strain GAS1, hits give low values 0.502 | S. cerevisiae deletion strains, locus YNL071W, strain lat1, hits give low values 0.503 | S. cerevisiae deletion strains, locus YNL233W, strain BNI4, hits give low values 0.766 | S. cerevisiae deletion strains, locus YNL298W, strain CLA4, hits give low values 0.879 | S. cerevisiae deletion strains, locus YNL307C, strain MCK1, hits give low values 0.301 | S. cerevisiae deletion strains, locus YOL147C, strain pex11, hits give low values 0.739 | S. cerevisiae deletion strains, locus YOR070C, strain gyp1, hits give low values 0.897 | S. cerevisiae deletion strains, locus YOR083W, strain WHI5, hits give low values 0.852 | S. cerevisiae deletion strains, locus YOR106W, strain vam3, hits give low values 0.802 | S. cerevisiae deletion strains, locus YOR136W, strain idh2, hits give low values 0.907 | S. cerevisiae deletion strains, locus YOR144C, strain elg1, hits give low values 0.878 | S. cerevisiae deletion strains, locus YOR184W, strain ser1, hits give low values 0.602 | S. cerevisiae deletion strains, locus YOR265W, strain rbl2, hits give low values 0.903 | S. cerevisiae deletion strains, locus YOR290C, strain snf2, hits give low values 0.853 | S. cerevisiae deletion strains, locus YPL051W, strain arl3, hits give low values 0.82 | S. cerevisiae deletion strains, locus YPL078C, strain atp4, hits give low values 0.864 | S. cerevisiae deletion strains, locus YPL106C, strain sse1, hits give low values 0.772 | S. cerevisiae deletion strains, locus YPL240C, strain hsp82, hits give low values 0.919 | S. cerevisiae deletion strains, locus YPR119W, strain clb2, hits give low values 0.921 | S. cerevisiae deletion strains, locus YPR163C, strain tif3, hits give low values 0.605 | S. cerevisiae deletion strains, locus YPR167C, strain met16, hits give low values 0.869 | S. cerevisiae deletion strains, strain wtn01, hits give low values 0.816
inactive: S. cerevisiae deletion strains, locus YAL021C, strain ccr4, hits give low values 0.998 | S. cerevisiae deletion strains, locus YAL026C, strain drs2, hits give low values 0.945 | S. cerevisiae deletion strains, locus YAL030W, strain snc1, hits give low values 0.941 | S. cerevisiae deletion strains, locus YBL061C, strain skt5, hits give low values 0.928 | S. cerevisiae deletion strains, locus YBR021W, strain FUR4, hits give low values 0.895 | S. cerevisiae deletion strains, locus YBR171W, strain sec66, hits give low values 0.957 | S. cerevisiae deletion strains, locus YBR229C, strain ROT2, hits give low values 0.942 | S. cerevisiae deletion strains, locus YBR231C, strain swc5, hits give low values 0.917 | S. cerevisiae deletion strains, locus YCL029C, strain bik1, hits give low values 0.923 | S. cerevisiae deletion strains, locus YCL061C, strain MRC1, hits give low values 0.922 | S. cerevisiae deletion strains, locus YCL069W, strain vba3, hits give low values 0.946 | S. cerevisiae deletion strains, locus YCR088W, strain abp1, hits give low values 0.96 | S. cerevisiae deletion strains, locus YDL005C, strain med2, hits give low values 0.98 | S. cerevisiae deletion strains, locus YDL035C, strain GPR1, hits give low values 0.907 | S. cerevisiae deletion strains, locus YDL040C, strain nat1, hits give low values 0.937 | S. cerevisiae deletion strains, locus YDL101C, strain DUN1, hits give low values 0.916 | S. cerevisiae deletion strains, locus YDL185W, strain tfp1, hits give low values 0.945 | S. cerevisiae deletion strains, locus YDR001C, strain nth1, hits give low values 0.947 | S. cerevisiae deletion strains, locus YDR069C, strain doa4, hits give low values 0.963 | S. cerevisiae deletion strains, locus YDR159W, strain sac3, hits give low values 0.975 | S. cerevisiae deletion strains, locus YDR162C, strain NBP2, hits give low values 0.947 | S. cerevisiae deletion strains, locus YDR297W, strain sur2, hits give low values 0.947 | S. cerevisiae deletion strains, locus YDR334W, strain swr1, hits give low values 0.972 | S. cerevisiae deletion strains, locus YDR335W, strain msn5, hits give low values 0.949 | S. cerevisiae deletion strains, locus YDR388W, hits give low values 0.932 | S. cerevisiae deletion strains, locus YEL003W, strain gim4, hits give low values 0.914 | S. cerevisiae deletion strains, locus YEL037C, strain rad23, hits give low values 0.948 | S. cerevisiae deletion strains, locus YEL061C, strain CIN8 (second series), hits give low values 0.966 | S. cerevisiae deletion strains, locus YER016W, strain bim1, hits give low values 0.945 | S. cerevisiae deletion strains, locus YER111C, strain swi4, hits give low values 0.987 | S. cerevisiae deletion strains, locus YER167W, strain BCK2, hits give low values 0.95 | S. cerevisiae deletion strains, locus YFR010W, strain ubp6, hits give low values 0.944 | S. cerevisiae deletion strains, locus YGL078C, strain dbp3, hits give low values 0.943 | S. cerevisiae deletion strains, locus YGL167C, strain pmr1, hits give low values 0.921 | S. cerevisiae deletion strains, locus YGL173C, strain kem1, hits give low values 0.921 | S. cerevisiae deletion strains, locus YGL227W, strain vid30, hits give low values 0.968 | S. cerevisiae deletion strains, locus YHR013C, strain ard1, hits give low values 1.01 | S. cerevisiae deletion strains, locus YHR027C, strain rpn1, hits give low values 0.942 | S. cerevisiae deletion strains, locus YHR030C, strain SLT2, hits give low values 0.924 | S. cerevisiae deletion strains, locus YIL066C, strain RNR3, hits give low values 0.867 | S. cerevisiae deletion strains, locus YIL073C, strain SPO22, hits give low values 0.733 | S. cerevisiae deletion strains, locus YIL125W, strain kgd1, hits give low values 0.944 | S. cerevisiae deletion strains, locus YJL092W, strain hpr5, hits give low values 0.945 | S. cerevisiae deletion strains, locus YJL095W, strain BCK1 (second series), hits give low values 0.945 | S. cerevisiae deletion strains, locus YJL115W, strain asf1, hits give low values 0.979 | S. cerevisiae deletion strains, locus YJL134W, strain LCB3, hits give low values 0.953 | S. cerevisiae deletion strains, locus YJL154C, strain vps35, hits give low values 0.975 | S. cerevisiae deletion strains, locus YJL168C, strain set2, hits give low values 0.943 | S. cerevisiae deletion strains, locus YKL009W, strain mrt4, hits give low values 0.89 | S. cerevisiae deletion strains, locus YKL085W, strain MDH1 (second series), hits give low values 0.952 | S. cerevisiae deletion strains, locus YKL085W, strain MDH1, hits give low values 0.952 | S. cerevisiae deletion strains, locus YKL190W, strain CNB1, hits give low values 0.953 | S. cerevisiae deletion strains, locus YKR026C, strain gcn3, hits give low values 0.95 | S. cerevisiae deletion strains, locus YKR091W, strain srl3, hits give low values 0.942 | S. cerevisiae deletion strains, locus YLL026W, hits give low values 0.937 | S. cerevisiae deletion strains, locus YLL041C, strain sdh2, hits give low values 0.943 | S. cerevisiae deletion strains, locus YLR262C, strain YPT6, hits give low values 0.708 | S. cerevisiae deletion strains, locus YLR342W, strain FKS1 (second series), hits give low values 0.876 | S. cerevisiae deletion strains, locus YLR342W, strain FKS1, hits give low values 0.93 | S. cerevisiae deletion strains, locus YLR357W, strain rsc2, hits give low values 1.01 | S. cerevisiae deletion strains, locus YLR370C, strain arc18, hits give low values 0.943 | S. cerevisiae deletion strains, locus YLR384C, strain iki3, hits give low values 0.947 | S. cerevisiae deletion strains, locus YML016C, strain PPZ1, hits give low values 0.931 | S. cerevisiae deletion strains, locus YMR058W, strain fet3, hits give low values 0.918 | S. cerevisiae deletion strains, locus YMR125W, strain sto1, hits give low values 0.893 | S. cerevisiae deletion strains, locus YMR129W, hits give low values 0.937 | S. cerevisiae deletion strains, locus YMR231W, strain pep5, hits give low values 0.967 | S. cerevisiae deletion strains, locus YNL067W, strain RPL9B, hits give low values 0.925 | S. cerevisiae deletion strains, locus YNL128W, strain TEP1, hits give low values 0.95 | S. cerevisiae deletion strains, locus YNL209W, strain ssb2, hits give low values 0.95 | S. cerevisiae deletion strains, locus YNL248C, strain rpa49, hits give low values 0.951 | S. cerevisiae deletion strains, locus YNL250W, strain rad50, hits give low values 0.979 | S. cerevisiae deletion strains, locus YNL271C, strain bni1, hits give low values 0.953 | S. cerevisiae deletion strains, locus YNL322C, strain KRE1 (second series), hits give low values 0.947 | S. cerevisiae deletion strains, locus YNL322C, strain KRE1, hits give low values 0.948 | S. cerevisiae deletion strains, locus YNR049C, strain mso1, hits give low values 0.964 | S. cerevisiae deletion strains, locus YNR052C, strain pop2, hits give low values 0.946 | S. cerevisiae deletion strains, locus YOL006C, strain TOP1, hits give low values 0.733 | S. cerevisiae deletion strains, locus YOL012C, strain htz1 1.12 | S. cerevisiae deletion strains, locus YOR001W, strain rrp6, hits give low values 0.894 | S. cerevisiae deletion strains, locus YOR061W, strain CKA2, hits give low values 0.957 | S. cerevisiae deletion strains, locus YOR069W, strain VPS5, hits give low values 0.94 | S. cerevisiae deletion strains, locus YOR080W, strain dia2, hits give low values 0.966 | S. cerevisiae deletion strains, locus YOR270C, strain vph1, hits give low values 0.811 | S. cerevisiae deletion strains, locus YOR316C, strain cot1, hits give low values 0.931 | S. cerevisiae deletion strains, locus YPR141C, strain kar3, hits give low values 0.96 | S. cerevisiae strains, strain wild type, hits give low values 0.905
